Four molecules from PubChem BioAssay (EPA / NIEHS) can be followed below.

Results filed as inconclusive are left out. Calls of active or inactive are those of the source. Rule for the calls, unless noted: active = hit-call score of the fitted dose curve at least 0.9, where 1 is the maximum; inactive = score below 0.9.

A short description of test [1]: ATG_CRE_CIS: Attagene CIS-FACTORIAL HepG2 Assay for human cAMP Responsive Element (CRE) binding protein 3 (AID 2282926). The note with it: HepG2 CRE cis-reporter, Attagene multiplexed mRNA; actives raise or lower the signal. In short, it runs like this: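 HepG2 cells transiently transfected with a multiplexed reporter library (CRE-driven unit among them) were dosed for 24 h. Reporter mRNA was quantified by RT-PCR, fluorescent labelling, HpaI digestion and capillary electrophoresis, with bidirectional fitting against DMSO baseline.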

A short description of test [2]: ATG_CMV_CIS: Attagene CIS-FACTORIAL HepG2 Assay for human CMV (Internal Marker) (AID 2282928).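 Note: endpoint acts as a background internal control marker rather than a target.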 The note with it: HepG2 CMV promoter reporter, transcription factor profiling; actives raise or lower the signal. Summed up: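 HepG2 cells transiently transfected with multiple cis-regulated reporter units; 24 h compound exposure. Reporter mRNA quantified by RT-PCR, 6-FAM primer-extension labeling, HpaI digestion and capillary electrophoresis; bidirectional fitting against DMSO baseline.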

Test [3] is described as follows: ATG_AP_1_CIS: Attagene CIS-FACTORIAL HepG2 Assay for human Activator Protein 1 (AP-1) (AID 2282931). The note with it: HepG2 Attagene cis-factorial AP-1 reporter mRNA; actives raise or lower the signal. In short, it runs like this: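 HepG2, transient cis-reporter transfection; 24 h; readout RT-PCR/CE fluorescence; DMSO baseline, gain and loss fitted.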
The nature of test [4]: ATG_BRE_CIS: Attagene CIS-FACTORIAL HepG2 Assay for human Bone Morphogenetic Protein (BMP) Response Element (BRE) (AID 2282933). The note with it: HepG2 BMP response element reporter, Attagene transcription factor profiling; actives raise or lower the signal. In short, it runs like this:
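Multiplexed cis-reporter assay, HepG2, 24 h exposure. mRNA from reporter units quantified via RT-PCR/CE; DMSO baseline; bidirectional curve fit.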

Test [5] is described as follows: ATG_Ets_CIS: Attagene CIS-FACTORIAL HepG2 Assay for human Erythroblast Transformation Specific (ETS) (AID 2282941). The settings on record: HepG2 ETS cis-reporter transcription, actives raise or lower the signal. In short, it runs like this: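 HepG2 cells transiently transfected with cis-promoter reporter transcription units were dosed for 24 h; reporter mRNA was measured by RT-PCR, 6-FAM primer extension, HpaI digestion and capillary electrophoresis, with bidirectional fitting against DMSO baseline.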

A short description of test [6]: ATG_FoxO_CIS: Attagene CIS-FACTORIAL HepG2 Assay for human Forkhead box O (FoxO) (AID 2282943). The note with it: HepG2 Attagene cis-reporter, FoxO element, mRNA; actives raise or lower the signal. Summed up:
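HepG2 cells transiently transfected with cis-promoter-driven multiple reporter transcription units; 24 h after chemical dosing, reporter mRNA quantified by RT-PCR, fluorescent primer extension, HpaI digestion and capillary electrophoresis. Bidirectional fitting versus DMSO baseline.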

Test [7] can be described thus: ATG_GATA_CIS: Attagene CIS-FACTORIAL HepG2 Assay for human GATA Binding Protein (AID 2282944). The note with it: HepG2 GATA cis-element reporter, Attagene multiplex mRNA; actives raise or lower the signal. Summed up: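 After transfecting HepG2 cells with multiple cis-regulated reporter units, chemicals are dosed for 24 h; isolated RNA undergoes RT-PCR and fluorescent labeling before capillary electrophoresis, with activity expressed against DMSO.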

The target of test [8] is Hypoxia-inducible factor 1-alpha (Homo sapiens) (UniProt Q16665). Put plainly: ATG_HIF1a_CIS: Attagene CIS-FACTORIAL HepG2 Assay for human Hypoxia Inducible Factor 1 (HIF1A) (AID 2282951). The note with it: HepG2 Attagene cis-factorial HIF1a reporter transcription; actives raise or lower the signal. Summed up:
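After 24 h chemical exposure of reporter-transfected HepG2 cells, reporter cDNA was PCR-amplified, labelled by 6-FAM primer extension (2 min 95 C, 20 s 68 C, 10 min 72 C), HpaI-cut (2 h, 37 C) and analysed by CE.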

Test [9] addresses Hepatocyte nuclear factor 6 (Homo sapiens) (UniProt Q9UBC0). Put plainly: ATG_HNF6_CIS: Attagene CIS-FACTORIAL HepG2 Assay for human Hepatocyte Nuclear Factor 6 (HNF6) (AID 2282952). The settings on record: HepG2 Attagene cis-factorial HNF6 reporter transcription; actives raise or lower the signal. Summed up:
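HepG2 cells transiently transfected with cis-element-driven multiple reporter transcription units, dosed 24 h; reporter mRNA quantified by RT-PCR, FAM primer extension, HpaI digestion and capillary electrophoresis; bidirectional fit versus DMSO baseline.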

Test [10] has as its target Heat shock factor protein 1 (Homo sapiens) (UniProt Q00613). Put plainly: ATG_HSE_CIS: Attagene CIS-FACTORIAL HepG2 Assay for human Heat Shock Transcription Factor 1 (HSE) (AID 2282953). The note with it: HepG2 HSE cis-reporter, Attagene RNA transcription; actives raise or lower the signal. In short, it runs like this:
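Endogenous transcription factor activity captured via cis-promoter reporter units transfected into HepG2; treatment lasted 24 h. Fluorescence intensity of reporter fragments analysed with bidirectional curve fitting, DMSO baseline.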

Test [11] can be described thus: ATG_MRE_CIS: Attagene CIS-FACTORIAL HepG2 Assay for human Metal Responsive Element (MRE) (AID 2282954). The note with it: HepG2 MRE cis-reporter transcription, Attagene multiplex; actives raise or lower the signal. Summed up:
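HepG2 cells transiently transfected with multiple cis-element reporter units measure endogenous MTF1-driven transcription. After 24 h compound exposure, reporter mRNA is quantified by RT-PCR with 6-FAM labelling, HpaI digestion and capillary electrophoresis; bidirectional fits versus DMSO.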

Test [12] concerns the target Paired box protein Pax-6 (Homo sapiens) (UniProt P26367). Put plainly: ATG_Pax6_CIS: Attagene CIS-FACTORIAL HepG2 Assay for human Paired Box 6 (PAX6) (AID 2282956). The note with it: HepG2 CIS-FACTORIAL PAX6 reporter transcription, RNA readout; actives raise or lower the signal. In short, it runs like this: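 HepG2 cells transiently transfected with multiplexed cis-promoter reporter units (endogenous TF activity) were dosed for 24 h. Reporter mRNA was quantified by RT-PCR, 6-FAM labeling, HpaI digestion and capillary electrophoresis; bidirectional fitting versus DMSO baseline.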

Test [13] is described as follows: ATG_VDRE_CIS: Attagene CIS-FACTORIAL HepG2 Assay for human Vitamin D Receptor Element (VDRE) (AID 2282968). The note with it: HepG2 VDRE cis-reporter transcription, actives raise or lower the signal. Summed up: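 HepG2 cells transiently transfected with cis-element reporter units, dosed 24 h; reporter mRNA measured by RT-PCR, 6-FAM labeling, HpaI digestion and capillary electrophoresis. Activity fitted bidirectionally against DMSO baseline.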

A short description of test [14]: ATG_NF_kB_CIS: Attagene CIS-FACTORIAL HepG2 Assay for human Nuclear Factor Kappa B (NF-kB) (AID 2282991). The note with it: HepG2 Attagene cis-factorial NF-kB reporter mRNA; actives raise or lower the signal. In short, it runs like this:
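Fluorescence of labelled RT-PCR products separated by capillary electrophoresis gives reporter mRNA levels from transfected HepG2 cells exposed 24 h; values are fitted in both directions relative to DMSO.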

A short description of test [15]: ATG_NRF2_ARE_CIS: Attagene CIS-FACTORIAL HepG2 Assay for human Nuclear Factor Erythroid 2 Related Factor 2 (NFR2) response to Antioxidant Response Elements (ARE) (AID 2282992). The note with it: HepG2 Attagene ARE/NRF2 reporter, transcription factor activity; actives raise or lower the signal. In short, it runs like this:
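HepG2 cells transiently transfected with multiplexed cis-regulated reporter transcription units measure endogenous transcription factor activity. Reporter mRNA at 24 h is quantified by RT-PCR, fluorescent labelling and capillary electrophoresis, with bidirectional fitting relative to DMSO.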

Test [16] addresses Cellular tumor antigen p53 (Homo sapiens) (UniProt P04637). Put plainly: ATG_p53_CIS: Attagene CIS-FACTORIAL HepG2 Assay for human p53 Transcription Factor (AID 2282994). The settings on record: HepG2 p53 cis-element reporter, Attagene mRNA; actives raise or lower the signal. In short, it runs like this: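 HepG2 cells transiently transfected with multiplexed cis-regulated reporter transcription units read endogenous TF activity. After 24 h compound exposure, reporter mRNA was quantified by RT-PCR, fluorescent labelling, HpaI digestion and capillary electrophoresis; bidirectional fits versus DMSO baseline.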

Test [17] in a line: ATG_XTT_Cytotoxicity: Cytotoxicity Assessment in the Attagene TRANS-FACTORIAL HepG2 Assay (AID 2283584; active = hit-call score of the fitted dose curve at least 0.9, where 1 is the maximum;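 for AC50: cells exposed to compound for 24 h before reading; active means loss of viability signal versus DMSO baseline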). In short, it runs like this: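 HepG2 human liver cells, transiently transfected with multiple GAL4-UAS reporter units, were dosed and read at 24 h by XTT as cell number. Loss of signal was fitted relative to DMSO negative control baseline.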
In test [18] the target is Aryl hydrocarbon receptor (Homo sapiens) (UniProt P35869). The test is described as follows: ATG_Ahr_CIS: Attagene CIS-FACTORIAL HepG2 Assay for human Aryl Hydrocarbon Receptor (Ahr) (AID 2282930). The note with it: HepG2 AhR cis-factorial reporter transcription; actives raise or lower the signal. Summed up:
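HepG2 cells transiently transfected with cis-element-driven multiplexed reporter transcription units; endogenous transcription factor activity measured as reporter mRNA 24 h after dosing. RT-PCR, 6-FAM labelling, HpaI digestion, capillary electrophoresis; bidirectional fitting versus DMSO baseline.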

Test [19] has as its target Hepatocyte nuclear factor 3-beta (Homo sapiens) (UniProt Q9Y261). Put plainly: ATG_FoxA2_CIS: Attagene CIS-FACTORIAL HepG2 Assay for human Forkhead box A2 (FOXA2) (AID 2282942). The settings on record: HepG2 cis-reporter transcription factor activity, 24 h; actives raise or lower the signal. Summed up:
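24 h dosing of HepG2 bearing cis-reporter constructs; mRNA readout by RT-PCR/CE fluorescence; bidirectional fit, DMSO baseline.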

Test [20] is described as follows: ATG_SREBP_CIS: Attagene CIS-FACTORIAL HepG2 Assay for human Sterol Regulatory Element Binding (SREBP) (AID 2282962). The note with it: HepG2 Attagene cis-factorial SREBP reporter, mRNA; actives raise or lower the signal. In short, it runs like this: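 HepG2 cells transiently transfected with multiplexed cis-element reporter units report endogenous transcription factor activity. After 24 h of chemical exposure, reporter mRNA was quantified by RT-PCR, 6-FAM labelling, HpaI digestion and capillary electrophoresis; bidirectional fits used DMSO as baseline.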

Sequence of Heat shock factor protein 1 (Homo sapiens) (Q00613 whole entry, looked up, the tested form may be a part): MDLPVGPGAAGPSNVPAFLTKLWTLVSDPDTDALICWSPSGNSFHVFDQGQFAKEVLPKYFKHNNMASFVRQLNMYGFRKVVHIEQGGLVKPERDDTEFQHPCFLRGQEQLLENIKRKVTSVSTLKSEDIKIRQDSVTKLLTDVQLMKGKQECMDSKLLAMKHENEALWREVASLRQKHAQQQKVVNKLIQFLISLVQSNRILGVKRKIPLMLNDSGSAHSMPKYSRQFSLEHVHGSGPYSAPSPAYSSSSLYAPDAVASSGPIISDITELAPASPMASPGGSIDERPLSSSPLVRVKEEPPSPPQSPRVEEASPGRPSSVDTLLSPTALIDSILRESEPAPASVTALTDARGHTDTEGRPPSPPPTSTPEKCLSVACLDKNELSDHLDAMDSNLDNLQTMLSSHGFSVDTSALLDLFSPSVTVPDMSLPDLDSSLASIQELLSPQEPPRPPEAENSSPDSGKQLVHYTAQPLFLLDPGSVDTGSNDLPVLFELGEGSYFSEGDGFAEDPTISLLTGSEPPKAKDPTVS
Sequence of Hepatocyte nuclear factor 6 (Homo sapiens) (Q9UBC0 whole entry, looked up): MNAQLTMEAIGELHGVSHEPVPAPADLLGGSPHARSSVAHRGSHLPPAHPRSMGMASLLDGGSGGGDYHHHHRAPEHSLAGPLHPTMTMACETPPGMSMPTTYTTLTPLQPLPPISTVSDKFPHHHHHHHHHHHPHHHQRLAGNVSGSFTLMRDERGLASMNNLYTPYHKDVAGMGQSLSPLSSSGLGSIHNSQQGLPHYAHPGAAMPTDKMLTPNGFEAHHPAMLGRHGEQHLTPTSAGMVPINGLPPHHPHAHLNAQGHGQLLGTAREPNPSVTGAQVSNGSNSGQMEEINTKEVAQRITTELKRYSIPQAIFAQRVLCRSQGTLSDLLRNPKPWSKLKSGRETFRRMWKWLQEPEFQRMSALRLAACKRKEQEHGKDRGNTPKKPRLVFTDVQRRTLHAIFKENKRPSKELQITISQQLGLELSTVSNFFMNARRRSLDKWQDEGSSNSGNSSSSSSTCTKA
Sequence of Hypoxia-inducible factor 1-alpha (Homo sapiens) (Q16665 whole entry, looked up): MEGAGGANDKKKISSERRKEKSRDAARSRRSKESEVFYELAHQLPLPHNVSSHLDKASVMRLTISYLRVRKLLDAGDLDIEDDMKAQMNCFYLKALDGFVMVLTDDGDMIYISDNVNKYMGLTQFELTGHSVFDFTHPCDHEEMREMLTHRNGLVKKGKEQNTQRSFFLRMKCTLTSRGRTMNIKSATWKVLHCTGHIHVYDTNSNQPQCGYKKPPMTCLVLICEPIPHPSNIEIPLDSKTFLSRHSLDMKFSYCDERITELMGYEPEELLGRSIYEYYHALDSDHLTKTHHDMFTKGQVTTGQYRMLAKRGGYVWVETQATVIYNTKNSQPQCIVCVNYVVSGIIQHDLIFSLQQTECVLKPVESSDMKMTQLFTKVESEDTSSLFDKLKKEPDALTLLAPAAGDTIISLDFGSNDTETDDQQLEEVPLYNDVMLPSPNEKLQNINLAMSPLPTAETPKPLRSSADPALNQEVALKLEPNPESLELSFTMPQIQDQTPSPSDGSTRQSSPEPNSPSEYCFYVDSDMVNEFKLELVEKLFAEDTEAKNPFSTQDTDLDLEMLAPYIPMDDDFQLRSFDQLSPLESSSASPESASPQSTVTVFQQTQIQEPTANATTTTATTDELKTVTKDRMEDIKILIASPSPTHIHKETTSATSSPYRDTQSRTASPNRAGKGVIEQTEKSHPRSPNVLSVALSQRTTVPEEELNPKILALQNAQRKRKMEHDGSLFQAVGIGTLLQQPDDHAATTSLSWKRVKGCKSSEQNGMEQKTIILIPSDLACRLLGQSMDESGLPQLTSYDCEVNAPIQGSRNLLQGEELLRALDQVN
Sequence of Cellular tumor antigen p53 (Homo sapiens) (P04637 whole entry, looked up): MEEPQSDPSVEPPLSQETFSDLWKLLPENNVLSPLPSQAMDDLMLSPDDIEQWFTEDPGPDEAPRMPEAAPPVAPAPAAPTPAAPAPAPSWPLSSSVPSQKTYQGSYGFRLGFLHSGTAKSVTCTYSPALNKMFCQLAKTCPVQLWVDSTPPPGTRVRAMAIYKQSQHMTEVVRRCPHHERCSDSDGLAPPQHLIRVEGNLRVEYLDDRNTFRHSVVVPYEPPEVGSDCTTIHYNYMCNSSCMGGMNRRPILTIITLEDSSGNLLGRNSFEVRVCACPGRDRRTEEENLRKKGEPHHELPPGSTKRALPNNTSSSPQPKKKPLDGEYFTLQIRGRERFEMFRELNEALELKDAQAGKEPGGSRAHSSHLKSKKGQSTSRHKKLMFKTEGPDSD
Sequence of Paired box protein Pax-6 (Homo sapiens) (P26367 whole entry, looked up): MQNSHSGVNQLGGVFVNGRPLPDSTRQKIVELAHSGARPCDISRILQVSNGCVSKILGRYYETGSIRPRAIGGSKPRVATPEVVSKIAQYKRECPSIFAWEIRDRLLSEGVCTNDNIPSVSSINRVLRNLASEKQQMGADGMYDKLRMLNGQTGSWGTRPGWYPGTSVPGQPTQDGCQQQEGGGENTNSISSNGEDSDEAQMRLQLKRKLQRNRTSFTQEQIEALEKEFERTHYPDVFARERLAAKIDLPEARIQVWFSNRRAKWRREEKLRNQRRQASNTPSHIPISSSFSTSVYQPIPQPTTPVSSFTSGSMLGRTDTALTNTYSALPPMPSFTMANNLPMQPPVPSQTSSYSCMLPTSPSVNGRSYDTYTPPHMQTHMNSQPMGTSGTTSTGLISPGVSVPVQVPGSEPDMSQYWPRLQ
Sequence of Aryl hydrocarbon receptor (Homo sapiens) (P35869 whole entry, looked up): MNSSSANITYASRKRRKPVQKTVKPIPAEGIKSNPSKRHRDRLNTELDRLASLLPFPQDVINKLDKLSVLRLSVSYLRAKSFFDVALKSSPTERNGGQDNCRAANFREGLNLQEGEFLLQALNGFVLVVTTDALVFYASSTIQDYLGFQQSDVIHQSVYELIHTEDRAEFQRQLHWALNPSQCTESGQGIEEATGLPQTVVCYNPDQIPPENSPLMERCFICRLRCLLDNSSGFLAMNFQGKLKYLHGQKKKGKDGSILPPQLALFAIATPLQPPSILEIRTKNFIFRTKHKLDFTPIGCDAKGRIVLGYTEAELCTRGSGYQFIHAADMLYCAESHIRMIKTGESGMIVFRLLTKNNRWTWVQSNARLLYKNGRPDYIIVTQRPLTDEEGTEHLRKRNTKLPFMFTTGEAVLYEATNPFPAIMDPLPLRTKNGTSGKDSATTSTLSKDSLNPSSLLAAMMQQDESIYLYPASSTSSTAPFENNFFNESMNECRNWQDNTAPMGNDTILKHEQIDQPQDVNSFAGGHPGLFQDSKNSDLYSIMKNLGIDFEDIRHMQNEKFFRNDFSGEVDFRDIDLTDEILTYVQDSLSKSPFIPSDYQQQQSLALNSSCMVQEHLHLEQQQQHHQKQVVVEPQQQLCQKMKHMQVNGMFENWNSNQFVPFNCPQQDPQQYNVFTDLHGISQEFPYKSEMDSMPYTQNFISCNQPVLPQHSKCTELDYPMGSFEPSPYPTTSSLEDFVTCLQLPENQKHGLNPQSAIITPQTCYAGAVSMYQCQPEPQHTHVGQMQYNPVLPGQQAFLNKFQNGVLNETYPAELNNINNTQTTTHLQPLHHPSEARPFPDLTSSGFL
Sequence of Hepatocyte nuclear factor 3-beta (Homo sapiens) (Q9Y261 whole entry, looked up): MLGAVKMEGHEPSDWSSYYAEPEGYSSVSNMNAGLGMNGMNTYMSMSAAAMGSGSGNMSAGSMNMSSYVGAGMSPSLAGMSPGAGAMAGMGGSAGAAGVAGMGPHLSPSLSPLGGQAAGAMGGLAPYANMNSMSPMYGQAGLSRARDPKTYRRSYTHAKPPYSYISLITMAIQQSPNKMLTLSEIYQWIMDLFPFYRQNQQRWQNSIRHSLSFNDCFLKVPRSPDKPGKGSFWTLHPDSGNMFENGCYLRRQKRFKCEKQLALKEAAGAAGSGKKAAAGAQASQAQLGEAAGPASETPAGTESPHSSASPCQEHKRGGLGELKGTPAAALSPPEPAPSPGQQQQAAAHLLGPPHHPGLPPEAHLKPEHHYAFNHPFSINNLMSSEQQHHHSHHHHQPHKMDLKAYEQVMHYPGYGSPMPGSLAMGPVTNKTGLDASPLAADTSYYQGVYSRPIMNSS

`CC(C)(C)C(=O)CCl`: the outcome in test [1], in test [2], in [3], in test [4], in test [5] and in test [6] was inactive. Further, the outcome in test [7], in test [9], in test [12], in test [13], in test [14] and in test [16] was inactive. The outcome in test [17] was inactive. In addition, the concentration at half-maximal activity (AC50) (usually the concentration at which the activity in the assay is half-maximal) in [8] is 62.4 µM (active); in [10], 157 µM (active); in [11], 77.1 µM (active); in [15], 21.6 µM (active).

Consider `Cc1ccc(N(SC(F)(Cl)Cl)S(=O)(=O)N(C)C)cc1`, for which the result in test [1], in test [18], in test [4], in test [5], in test [19] and in test [6] was inactive. Also, the outcome in test [7], in [9], in test [20], in [14] and in [16] was inactive. Also, the AC50 in test [2] is 15.8 µM (active); in test [8] it was 11.1 µM (active); in test [10], 16.5 µM (active); in test [11], 15.8 µM (active); in test [12], 17.9 µM (active); in [13], 14.4 µM (active). In addition, the AC50 in [15] was 13.9 µM (active); in [17], 38.7 µM (active).

On to `c1ccc(Nc2ccc3ccccc3c2)cc1`, for which the result in test [1], in test [2], in [4], in test [5], in test [6] and in test [8] was inactive. For the same molecule, the call in [9], in test [10], in test [12], in [14] and in test [16] was inactive. The half-maximal activity concentration (AC50) in test [3] is 115 µM (active); in [15], 37 µM (active).

Consider `N#CCNCC#N`, for which the molecule was called inactive in test [1], in [2], in test [18], in [3], in test [5] and in [19]. Moreover, the outcome in test [6], in test [7], in [8], in [9], in test [10] and in test [11] was inactive. For the same molecule, the molecule was called inactive in test [12], in [20], in test [13], in [14], in test [15] and in test [16]. Moreover, in [17], the call was inactive.
